# In PubChem BioAssay AID376 (PDSP, 2006):
# The whole screen tested about 2,000 compounds, of which about 250 (12%) were called active. This excerpt belongs to a sample that is enriched for actives. Unmarked numbers belong to inactive results. Cut-off read from the data, not from the text of the source: active = hERG blockade below about -20% or above about 20%; inactive = in between.
# Biological target: Voltage-gated inwardly rectifying potassium channel KCNH2 (Homo sapiens) (UniProt Q12809)
# Assay: modulators of KCNH2 ion channel function, cellular (AID 376);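 note: 0% = buffer alone and 100% = reference blocker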
# Settings: hERG-expressing cells, channel activity single-concentration screen; concentration not given here
# Voltage-gated inwardly rectifying potassium channel KCNH2 (Homo sapiens), sequence (Q12809 whole entry, looked up): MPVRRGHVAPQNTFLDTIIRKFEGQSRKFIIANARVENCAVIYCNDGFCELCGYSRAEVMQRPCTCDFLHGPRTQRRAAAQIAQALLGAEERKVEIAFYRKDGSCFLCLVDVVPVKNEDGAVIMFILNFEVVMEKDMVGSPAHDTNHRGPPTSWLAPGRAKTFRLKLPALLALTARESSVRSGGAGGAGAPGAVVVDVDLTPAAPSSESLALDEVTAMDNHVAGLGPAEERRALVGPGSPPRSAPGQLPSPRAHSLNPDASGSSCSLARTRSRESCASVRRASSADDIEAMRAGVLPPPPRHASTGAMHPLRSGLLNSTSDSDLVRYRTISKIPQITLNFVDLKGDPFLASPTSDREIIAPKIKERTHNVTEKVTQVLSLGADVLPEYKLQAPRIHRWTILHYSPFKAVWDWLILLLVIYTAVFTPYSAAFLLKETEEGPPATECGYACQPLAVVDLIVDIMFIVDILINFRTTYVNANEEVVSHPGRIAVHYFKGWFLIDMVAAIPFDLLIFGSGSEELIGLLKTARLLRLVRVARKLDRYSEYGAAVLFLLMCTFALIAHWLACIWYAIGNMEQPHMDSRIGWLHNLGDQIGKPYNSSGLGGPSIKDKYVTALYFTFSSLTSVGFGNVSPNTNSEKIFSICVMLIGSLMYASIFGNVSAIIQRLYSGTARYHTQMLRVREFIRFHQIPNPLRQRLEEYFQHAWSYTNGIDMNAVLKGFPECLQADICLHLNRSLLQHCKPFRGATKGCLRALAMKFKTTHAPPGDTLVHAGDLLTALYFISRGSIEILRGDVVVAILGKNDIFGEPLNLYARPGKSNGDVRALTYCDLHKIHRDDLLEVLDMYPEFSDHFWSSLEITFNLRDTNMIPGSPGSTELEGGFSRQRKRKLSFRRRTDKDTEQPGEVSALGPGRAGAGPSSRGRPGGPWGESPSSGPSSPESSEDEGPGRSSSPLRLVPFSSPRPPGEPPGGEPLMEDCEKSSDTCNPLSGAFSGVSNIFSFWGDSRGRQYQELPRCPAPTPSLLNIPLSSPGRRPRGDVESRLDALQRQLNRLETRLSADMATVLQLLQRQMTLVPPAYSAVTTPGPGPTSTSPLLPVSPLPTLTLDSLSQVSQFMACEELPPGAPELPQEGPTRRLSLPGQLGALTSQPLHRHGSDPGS
row,Compound,hERG blockade
1,CC(CCC(C)=NO)=NO,-14.3%
2,C[N+]1(Cc2ccc(Cl)c(Cl)c2)CCCC1c1ccc[n+](Cc2ccc(Cl)c(Cl)c2)c1 (stereo unspecified),16.1%
3,O=[N+]([O-])c1ccc2c(c1)S(=O)c1ccccc1-2 (stereo unspecified),13.4%
4,O=C1c2ccccc2C(=O)c2c(Nc3ccc4c5c(cccc35)C(=O)c3ccccc3-4)cccc21,-13.6%
5,C[N+]1(CCN=C=NC2CCCCC2)CCOCC1,4.24%
6,Cc1ccc(S(=O)(=O)NC(CO)C(=O)O)cc1 (stereo unspecified),23.3% (active)
7,OC1COC(OCc2ccccc2)C(O)C1O (stereo unspecified),-4.05%
8,NS(=O)(=O)c1ccc(N=Nc2nc3[nH]cnc(=S)c3[nH]2)cc1,-16.4%
9,NCc1ccc(C(=O)O)cc1,-10.8%
10,C[N+](C)(N)CCC[N+](C)(C)N,-2.4%
11,O=S(=O)(O)c1ccc2c(N=Nc3c(O)ccc4ccccc34)cccc2c1,49.9% (active)
12,O=C(O)c1cc2c(cc1S(=O)(=O)O)C1C(C3C2C2(Cl)C(Cl)=C(Cl)C3(Cl)C2(Cl)Cl)C2(Cl)C(Cl)=C(Cl)C1(Cl)C2(Cl)Cl (stereo unspecified),3.63%
13,O=C(O)c1nc(-c2ccccc2)[nH]c1C(=O)O,4.21%
14,Oc1ccc(Cl)cc1C=Nc1cnc2ccccc2c1,9.11%
15,[O-][n+]1c(CN2CCCCC2)nc2cccc3c2c1-c1ccccc1-3,41.6% (active)
16,CC(=O)C=NCC(=O)O,-0.567%
17,Cc1cccc2cc3ccc4ccccc4c3cc12,11.1%
18,N=c1ccn2c(n1)OC1C(OP(=O)(O)O)C(CO)OC12 (stereo unspecified),-24.7% (active)
19,Cn1c(CC(O)c2nc3ccccc3n2C)nc2ccccc21 (stereo unspecified),-5.68%
20,CSC(CC(=O)O)C(=O)O (stereo unspecified),-18%
21,O=C(O)C(CCc1ccccc1)N1C(=O)c2ccccc2C1=O (stereo unspecified),0.137%
22,NC1=C(O)C(=O)C(c2c[nH]c3ccc(OCc4ccccc4)cc23)O1 (stereo unspecified),12.8%

row,Compound,hERG blockade
1,O=C(O)CC12CC3CC(CC(O)(C3)C1)C2,-8.63%
2,N=C(N)SCCON1C(=O)c2ccccc2C1=O,-2.21%
3,CC(=NNC(=O)c1ccncc1)c1ccc2ccccc2c1O,-2.47%
4,O=C(O)CSc1ccc([N+](=O)[O-])cc1[N+](=O)[O-],2.18%
5,O=C(CC(=O)c1ccncc1)c1ccccc1,10.3%
6,CC(C)(C)C1CCC2(CC1)CCN(CCCN1CCOCC1)CC2,36.7% (active)
7,N#Cc1c(NC(=O)C(F)(F)F)sc2c3c(=O)c4ccccc4c(=O)c=3oc3ccccc3c12,59% (active)
8,C(=Nc1ccc2c(c1)Cc1ccccc1-2)c1ccccn1,-16.5%
9,O=C(CSc1ncnc2nc[nH]c12)c1ccccc1,-4.94%
10,c1cnc2c(c1)ccc1cccnc12,56.6% (active)
11,Nc1nc(C(=O)O)c(N=Nc2ccccc2)c(=O)[nH]1,33.3% (active)
12,CN(Cc1cc(Cl)cc(Cl)c1O)Cc1c(O)ccc2ccccc12,10.9%
13,CC1OC(CC(=O)O)Cc2c1c(O)c1c(O)cc(-c3cc(=O)c4c(=O)c5c(c(=O)c=4c3=O)CC(CC(=O)O)OC5C)c(O)c1c2O (stereo unspecified),14.9%
14,Nc1nc2nc3c(nc2c(=O)[nH]1)CN(c1ccc(C(=O)O)cc1)C3=O,-6.18%
15,Nc1ccc(S(=O)(=O)c2ccc(NC(=O)c3cccnc3)cc2)cc1,12.7%
16,O=C(O)C(Cc1ccc(O)c([N+](=O)[O-])c1)N1C(=O)c2ccccc2C1=O (stereo unspecified),-10.2%
17,CCOC(=O)C(C)(C)C(O)C(C)C (stereo unspecified),16.9%
18,CC1(C)OCC(C2OC(On3nnc4ccc(Cl)cc43)C3OC(C)(C)OC23)O1 (stereo unspecified),12.7%
19,CC(C)(SCc1ccccc1)C(N)C(=O)O (stereo unspecified),2.47%
20,Cc1ncc(CSc2ccccc2N)c(CO)c1O,-7.6%
21,[Cu+2].[NH-]C(CC(=O)O)C(=O)O.[NH-]C(CC(=O)O)C(=O)O (stereo unspecified),16.8%
22,Nc1ccc(N=Nc2c(S(=O)(=O)O)cc3ccccc3c2S(=O)(=O)O)cc1,5.01%

row,Compound,hERG blockade
1,O=C(CSC1=NCCN1)Nc1ccccc1,8.84%
2,OCC1OC(O)C(N=Cc2ccc3c(c2)OCO3)C(O)C1O (stereo unspecified),-14.8%
3,OC(COc1cccc2ccccc12)CN1CCOCC1 (stereo unspecified),2.26%
4,O=[N+]([O-])c1ccc(C(Nc2ccccc2)c2ccc3cccnc3c2O)cc1 (stereo unspecified),11.2%
5,[O-][N+](CCO)(CCO)c1ncnc2nc[nH]c12,13%
6,O=C(O)CN(CCN(CC(=O)O)CC(=O)O)CC(=O)O.[Mn+2],-6.49%
7,NC(=O)c1nnn(Cc2cc(Cl)c(C(=O)c3ccc(Cl)cc3)c(Cl)c2)c1N,17.3%
8,O=C(O)c1ccc(NS(=O)(=O)Cc2ccccc2)cc1,7.65%
9,Cc1ccc(C2(C)CCC(=NN=C3CCC(C)(c4ccc(C)c(C)c4)c4cc(C)c(C)cc43)c3cc(C)c(C)cc32)cc1C (stereo unspecified),5.6%
10,COc1ccc(-c2nc(N)c3ncn(C4OC(CO)C(O)C4O)c3n2)cc1 (stereo unspecified),-8.39%
11,O=C(O)c1c(Br)c(Br)c(Br)c(Br)c1C1c2ccc(O)cc2Oc2cc(O)ccc21,2.46%
12,CN(C)CCNc1ccccn1,5.77%
13,Cc1cc(C(C)(C)C)cc(CNC2CCCCC2)c1O,-1.49%
14,NC(CNO)C(=O)O (stereo unspecified),-10.6%
15,O=C1C(Cl)=C(Nc2ccc(S(=O)(=O)Nc3ccccn3)cc2)C(=O)c2ccccc21,9.57%
16,C=C(C)COc1ccc2c(c1)CCC1C2CCC2(C)C(=O)C(=NO)CC12 (stereo unspecified),0.877%
17,O=[N+]([O-])c1cc(Cl)cc2c1nc(NCCO)c1ccccc12,38% (active)
18,O=S(=O)(O)c1ccc(N=Nc2ccc3c(S(=O)(=O)O)cccc3c2O)c2ccccc12,14.9%
19,Cc1ccc(N2CCN(CCC(=O)O)CC2)cc1,-0.109%
20,S=C(Nc1ccc2cn[nH]c2c1)Nc1ccc2cn[nH]c2c1,-19.3%
21,Cc1cc(N2CCOCC2)nc2ccc(Cc3ccc4nc(N5CCOCC5)cc(C)c4c3)cc12,42.1% (active)
22,Cn1c(=O)c2[nH]c(CS(=O)(=O)Cc3nc4c([nH]3)c(=O)n(C)c(=O)n4C)nc2n(C)c1=O,-2.72%

row,Compound,hERG blockade
1,O=S1(=O)NC2CCC3NS(=O)(=O)NC4CCC(N1)N4S(=O)(=O)N23 (stereo unspecified),0.569%
2,O=C(O)CN(CCN(CC(=O)O)CC(=O)O)CC(=O)O.[Cu+2],1.62%
3,Nc1ccn(C2OC(CO)C3[O][Sn]([c]4ccccc4)([c]4ccccc4)[O]C32)c(=O)n1 (stereo unspecified),9.47%
4,Nc1ccccc1SCc1csc(-c2ccc(Cl)cc2)n1,4.83%
5,O=C(O)C1C(C(=O)Nc2ccc3c(c2)Cc2ccccc2-3)C2(Cl)C(Cl)=C(Cl)C1(Cl)C2(Cl)Cl (stereo unspecified),10.6%
6,Nc1ccc(S(=O)(=O)NCc2nccs2)cc1,17.3%
7,COc1cc(N=Nc2cccc(S(N)(=O)=O)c2)c2ccccc2c1N,70.8% (active)
8,Cc1c2cc[n+](CCN3CCCCC3)cc2c(C)c2c1[nH]c1ccc(O)cc12,26.1% (active)
9,N=C(N)SC1c2ccccc2-c2cc([N+](=O)[O-])ccc21 (stereo unspecified),50.8% (active)
10,OC(c1cc(-c2ccccc2)nc2c1ccc1ccccc12)C1CCCCN1 (stereo unspecified),26.8% (active)
11,CCOC(=O)Nc1nc(-c2ccccc2)c(C)s1,18.9%
12,NC(CC1=CS(=O)(=O)c2ccc(Cl)cc21)C(=O)O (stereo unspecified),0.214%
13,ON(CCc1ccncc1)Cc1ccccc1,-10.6%
14,Cc1ccc(N=Nc2c(O)ccc3cc(S(=O)(=O)O)ccc23)cc1,31% (active)
15,O=C(O)C(Cc1ccc([N+](=O)[O-])cc1)=NO,0.35%
16,O=C(O)CCC(=O)c1ccc[nH]1,1.12%
17,Cc1nc2ccccc2nc1-c1ccc(N=[N+]([O-])c2ccc(-c3nc4ccccc4nc3C)cc2)cc1,1.15%
18,O=C(O)C(C1NCCS1)N1Cc2ccccc2C1 (stereo unspecified),-7.98%
19,NC(Cc1ccccc1)(C(=O)O)C(=O)O,-3.15%
20,COc1ccc2c(c1)CN(C(C)C1CCC3C4CCC5CC(O)CCC5(C)C4CCC31C)CO2 (stereo unspecified),51.3% (active)
21,CN(CCc1ccccn1)c1ccc2c(c1)Cc1ccccc1-2,20.3% (active)
22,NCCSS(=O)(=O)CCN,3.89%

row,Compound,hERG blockade
1,CCC(CS(=O)(=O)O)[N+](=O)[O-] (stereo unspecified),1.33%
2,Cc1cc(OCC(=O)O)c(Cl)cc1Cl,3.22%
3,CC(C)C(N)(C(=O)O)c1ccccc1 (stereo unspecified),-5.81%
4,c1c[nH]c(CN2CCOCC2)n1,2.23%
5,C(=NNc1ccccn1)c1cccnc1,20.3% (active)
6,CN(C)CCCNc1cc(O)c2c(c1O)C(=O)c1ccccc1C2=O,42.1% (active)
7,O=[N+]([O-])c1cc(Cc2cc([N+](=O)[O-])c3cccnc3c2O)c(O)c2ncccc12,-5.37%
8,C=C(C)CNCCN,-5.55%
9,O=C(C[n+]1ccc2ccccc2c1)c1ccc2ccc3ccccc3c2c1,37.2% (active)
10,COC(=O)c1cc(-c2ccc3ccccc3c2)[nH]c(=O)c1C#N,2.57%
11,Nc1c(S(=O)(=O)O)cc(S(=O)(=O)O)c2ccc(N=Nc3ccccc3)c(O)c12,11.9%
12,COc1cccc2c1C(=O)c1c(O)c3c(c(O)c1C2=O)CC(O)(C(=O)CO)CC3OC1CC(N)C(O)C(C)O1.[W] (stereo unspecified),0.939%
13,O=C(O)c1nc2nc(Cl)c(Cl)nc2[nH]1,6.64%
14,NC(=O)C(=Cc1ccncc1)c1cccc2ccccc12,-12.9%
15,O=C(O)c1c[nH]c2c(ccc3[nH]cc(C(=O)O)c(=O)c32)c1=O,22.9% (active)
16,O=C(O)C(=Cc1ccc(O)cc1)c1cccc2ccccc12,0.955%
17,N#CC(=CNc1ccccn1)C(=O)c1ccco1,-1.1%
18,NC(=O)SCC(=O)Nc1ccc2ncccc2c1,8.17%
